Reference: PubChem BioAssay
Records with an inconclusive call do not appear. The source made the active and inactive calls. Cut-off read from the data, not from the text of the source, unless noted: active = inhibition above about 80%; inactive = the rest.

How the values were obtained:
[1] = galactose survival enhancers in mitochondrial complex I cybrids – cell-based, galactose medium, ATP luminescence, primary screen (AID 1645843;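 active = z-score of at least 1.8 in each of two replicates, scored against plate mean and spread of sample wells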;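 note: positive z means more ATP and so rescue of galactose-driven cybrid death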); conditions: complex I mutant cybrid cells, 72 h, stronger effect = higher value
[2] = growth inhibition, single agents and combos, LFS_MB_1R, cell-based, cisplatin or BGB combos, synergistic combos for chromothripsis tumors (AID 1671452); conditions: LFS_MB_1R medulloblastoma cells, stronger effect = higher value;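 note: cells exposed for 96 hours before readout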
[3] = growth inhibition, single agents and combos, CRL2098, cell-based, BGB or cisplatin IC20 combos, synergistic combos for chromothripsis tumors (AID 1671454); conditions: CRL2098 osteosarcoma cells, drug combinations, stronger effect = higher value;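 note: cells exposed for 96 h before readout; 0% = vehicle DMSO and 100% = killing by high DMSO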
[4] = growth inhibition, single agents and combos, HD-MB03, cell-based, BGB or cisplatin IC20 combos, synergistic combos for chromothripsis tumors (AID 1671455; in the data active = inhibition above about 83%;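 note: 0% = vehicle DMSO and 100% = high DMSO as cytotoxic control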); conditions: HD-MB03 medulloblastoma cells, stronger effect = higher value
[5] = growth inhibition, single agents and combos, UWB1.289, cell-based, BGB or cisplatin combos, synergistic combos for chromothripsis tumors (AID 1671456); conditions: UWB1.289 ovarian carcinoma cells, stronger effect = higher value;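 note: cells exposed to compound for four days; 0% = vehicle DMSO and 100% = killing by high DMSO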
[6] = growth inhibition, single agents and combos, LFS_MB_2R, cell-based, cisplatin combos, synergistic combos for chromothripsis tumors (AID 1671457); conditions: LFS_MB_2R medulloblastoma cells, stronger effect = higher value;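 note: cells exposed to compound for four days before readout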
[7] = UWB1.289_BRCA1 ovarian cancer growth, cell-based, BGB or cisplatin combinations (AID 1671459); conditions: UWB1.289 BRCA1 ovarian carcinoma, drug combinations, stronger effect = higher value
[8] = drug combination toxicity in non-malignant astrocytes – cell-based, BGB or cisplatin IC20 combos, cytotoxicity control for chromothriptic childhood tumor combination screen (AID 1671460); conditions: Human astrocytes, viability inhibition, drug combinations, at 0.5 µM, stronger effect = higher value;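 note: cells exposed to compounds for 96 hours before viability readout; 0% = vehicle and 100% = killing control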
[9] = BT084 cell growth, single and combined drugs, ICGC_MB145, cisplatin and BGB IC40 combos (AID 1671461); conditions: BT084 medulloblastoma cells, drug combinations, stronger effect = higher value;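 note: cells exposed to drugs for 96 hours; 0% = vehicle DMSO and 100% = high DMSO full killing control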
[10] = RCMB18 cell growth, single agent and combined, cisplatin and BGB IC40 combos (AID 1671462); conditions: RCMB18 medulloblastoma cells, stronger effect = higher value;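 note: cells exposed to compound for four days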
[11] = CRL1545 cell growth, single agent and combined, cisplatin and BGB IC20 combos (AID 1671464); conditions: CRL1545 osteosarcoma cells, stronger effect = higher value;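 note: cells exposed to compound for 96 hours before readout; 0% = vehicle DMSO and 100% = high DMSO killing control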
[12] = target: Mitogen-activated protein kinase 7 (Homo sapiens) (UniProt Q13164); experiment: Gal4-ERK5 driven luciferase induction – cell-based, HTS, primary screen (AID 1508626;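 active = luciferase signal above three times the same-plate solvent-only control wells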;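 note: luciferase driven by Gal4-ERK5 fusion binding five Gal4 sites before minimal TATA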); conditions: HeLa Gal4-ERK5 transactivation, 18 h, at 5 µM, stronger effect = higher value
[13] = target: ATP-dependent translocase ABCB1 (Homo sapiens) (UniProt P08183); experiment: P-glycoprotein substrate transport blockade – cell-based (AID 377; in the data active = fluorescence slope change above about 50%); conditions: MDR1-expressing cells, fluorescent substrate accumulation slope; stronger effect = higher value; concentration not given here
[14] = measured here: combination with BGB IC40, at 0.05 µM
[15] = measured here: combination with cisplatin, at 0.5 µM
[16] = measured here: combination with cisplatin, at 5 µM
[17] = measured here: combination with BGB at IC20, at 0.5 µM
[18] = measured here: combination with cisplatin at IC20, at 0.5 µM
[19] = measured here: combo with BGB at IC20, at 0.5 µM
[20] = measured here: combo with cisplatin at IC20, at 0.5 µM
[21] = measured here: inhibition with BGB combination, at 0.05 µM
[22] = measured here: inhibition with cisplatin combination, at 0.05 µM
[23] = BGB combination, concentration series, at 5 µM
[24] = cisplatin combination, concentration series, at 5 µM
[25] = measured here: combo with BGB IC20
[26] = measured here: combo with cisplatin IC20
[27] = cisplatin combination, at 0.5 µM
[28] = measured here: BGB IC40 combination 0.05 uM, at 0.05 µM
[29] = measured here: BGB IC40 combination, at 0.05 µM
[30] = measured here: with BGB IC20 combination, at 0.5 µM
[31] = measured here: with cisplatin IC20 combination, at 0.5 µM

Sequence of ATP-dependent translocase ABCB1 (Homo sapiens) (P08183 whole entry, looked up): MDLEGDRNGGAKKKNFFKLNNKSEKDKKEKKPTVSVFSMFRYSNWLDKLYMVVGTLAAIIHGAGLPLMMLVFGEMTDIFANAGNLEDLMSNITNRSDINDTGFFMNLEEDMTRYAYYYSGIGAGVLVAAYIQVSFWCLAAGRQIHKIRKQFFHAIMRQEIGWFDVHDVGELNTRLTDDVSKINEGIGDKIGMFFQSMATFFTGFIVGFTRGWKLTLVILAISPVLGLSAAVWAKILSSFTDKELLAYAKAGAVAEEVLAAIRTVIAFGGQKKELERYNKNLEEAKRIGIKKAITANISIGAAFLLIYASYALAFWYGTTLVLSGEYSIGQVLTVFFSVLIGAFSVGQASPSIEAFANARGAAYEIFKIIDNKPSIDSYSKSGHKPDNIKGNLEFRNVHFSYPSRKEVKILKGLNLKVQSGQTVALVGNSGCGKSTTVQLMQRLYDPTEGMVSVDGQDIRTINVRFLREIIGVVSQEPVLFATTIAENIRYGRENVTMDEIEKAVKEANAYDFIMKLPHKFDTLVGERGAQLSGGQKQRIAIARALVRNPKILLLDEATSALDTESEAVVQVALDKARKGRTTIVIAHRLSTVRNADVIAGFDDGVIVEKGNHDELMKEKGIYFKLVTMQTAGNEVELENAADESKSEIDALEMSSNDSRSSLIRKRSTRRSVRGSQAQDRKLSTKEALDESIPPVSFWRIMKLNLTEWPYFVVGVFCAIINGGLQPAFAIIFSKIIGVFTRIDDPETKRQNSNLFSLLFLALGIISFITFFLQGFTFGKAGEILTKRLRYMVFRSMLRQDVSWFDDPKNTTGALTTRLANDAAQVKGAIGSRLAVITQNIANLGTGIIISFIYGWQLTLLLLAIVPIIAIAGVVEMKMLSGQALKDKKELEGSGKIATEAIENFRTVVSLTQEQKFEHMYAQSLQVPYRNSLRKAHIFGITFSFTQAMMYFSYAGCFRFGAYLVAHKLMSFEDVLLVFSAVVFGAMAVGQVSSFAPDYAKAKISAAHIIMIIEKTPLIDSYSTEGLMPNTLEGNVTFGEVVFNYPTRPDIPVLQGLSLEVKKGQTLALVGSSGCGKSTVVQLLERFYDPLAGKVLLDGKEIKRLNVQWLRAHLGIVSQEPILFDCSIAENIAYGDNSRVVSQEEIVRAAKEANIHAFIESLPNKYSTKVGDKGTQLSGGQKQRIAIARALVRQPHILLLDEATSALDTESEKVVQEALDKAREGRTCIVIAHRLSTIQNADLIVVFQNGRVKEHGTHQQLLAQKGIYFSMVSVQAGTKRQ
Sequence of Mitogen-activated protein kinase 7 (Homo sapiens) (Q13164 whole entry, looked up, the tested form may be a part): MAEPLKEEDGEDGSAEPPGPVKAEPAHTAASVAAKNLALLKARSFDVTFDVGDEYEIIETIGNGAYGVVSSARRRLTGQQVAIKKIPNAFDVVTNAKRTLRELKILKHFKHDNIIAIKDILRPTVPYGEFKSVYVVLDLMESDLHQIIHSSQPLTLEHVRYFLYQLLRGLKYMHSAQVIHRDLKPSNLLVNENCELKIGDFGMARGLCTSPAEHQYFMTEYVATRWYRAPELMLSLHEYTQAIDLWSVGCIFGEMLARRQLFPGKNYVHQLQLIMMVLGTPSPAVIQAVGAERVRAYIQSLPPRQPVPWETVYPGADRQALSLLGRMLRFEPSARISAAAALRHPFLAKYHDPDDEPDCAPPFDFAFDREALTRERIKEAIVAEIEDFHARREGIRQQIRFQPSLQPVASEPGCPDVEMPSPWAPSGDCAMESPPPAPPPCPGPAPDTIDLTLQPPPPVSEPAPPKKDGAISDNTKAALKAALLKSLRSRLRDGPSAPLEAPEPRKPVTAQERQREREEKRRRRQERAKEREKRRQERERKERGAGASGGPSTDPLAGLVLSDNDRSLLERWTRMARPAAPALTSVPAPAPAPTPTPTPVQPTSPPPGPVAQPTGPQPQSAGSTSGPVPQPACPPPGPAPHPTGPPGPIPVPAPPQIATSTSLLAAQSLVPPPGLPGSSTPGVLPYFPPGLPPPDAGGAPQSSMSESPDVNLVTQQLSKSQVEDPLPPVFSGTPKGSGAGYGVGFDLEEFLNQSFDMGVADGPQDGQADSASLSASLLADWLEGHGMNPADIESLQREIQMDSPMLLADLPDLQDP

## Nc1ccc2cc3ccc(N)cc3nc2c1
[1]
  z-score: -2.66 (inactive)
[2]; at 0.5 µM
  inhibition: -22.9% (inactive)
[2]; [14]
  inhibition: -30.9%
[2]; [15]
  inhibition: -45.7%
[2]; [16]
  inhibition: 99.1%
[3]; at 0.5 µM
  inhibition: -33.9% (inactive)
[3]; [17]
  inhibition: -34.4%
[3]; [18]
  inhibition: -50.2%
[4]; at 0.5 µM
  inhibition: -6.54% (inactive)
[4]; [19]
  inhibition: 19.2%
[4]; [20]
  inhibition: -34.6%
[5]; at 0.5 µM
  inhibition: -1.27% (inactive)
[5]; [21]
  inhibition: -20.6%
[5]; [22]
  inhibition: -13.2%
[6]; at 0.5 µM
  inhibition: -9.07% (inactive)
[6]; [15]
  inhibition: -2.23%
[6]; [16]
  inhibition: 84.3%
[7]; [23]
  inhibition: 100%
[7]; at 0.5 µM
  inhibition: -1.03% (inactive)
[7]; [24]
  inhibition: 115%
[8]
  inhibition: -4.99% (inactive)
[8]; [25]
  inhibition: 0.031%
[8]; [26]
  inhibition: -30.9%
[9]; at 0.5 µM
  inhibition: -51.8% (inactive)
[9]; [27]
  inhibition: -55.3%
[9]; cisplatin combination, at 5 µM
  inhibition: 80.4%
[9]; [28]
  inhibition: -6.84%
[9]; single agent, at 5 µM
  inhibition: 89.8%
[10]; at 0.5 µM
  inhibition: -8.62% (inactive)
[10]; cisplatin combo, at 5 µM
  inhibition: 83.1%
[10]; [29]
  inhibition: 9.55%
[10]; [15]
  inhibition: -20.8%
[10]; single agent, at 5 µM
  inhibition: 73.5%
[11]; at 0.5 µM
  inhibition: -34.4% (inactive)
[11]; [30]
  inhibition: -17.3%
[11]; [31]
  inhibition: -43%
[11]; single agent, at 0.05 µM
  inhibition: -52.5%
[11]; single agent, at 5 µM
  inhibition: 100%

## CCCCOC(=O)c1ccc(O)cc1
[12]
  luciferase signal: 88 AU (inactive)

## CC(=O)CC(c1ccc([N+](=O)[O-])cc1)c1c(O)c2ccccc2oc1=O (centres undefined)
[13]
  fluorescence slope change: 22.3% (inactive)

## Oc1c(I)cc(Cl)c2cccnc12
[12]
  luciferase signal: 52 AU (inactive)

## CN1CCC(=C2c3ccccc3CCc3cccnc32)CC1
[1]
  z-score: 0.04 (inactive)

## Cc1ncc(CO)c(CO)c1O
[12]
  luciferase signal: 160 AU (inactive)

## CC(=O)Oc1cc(C(C)C)c(OCCN(C)C)cc1C
[1]
  z-score: 0.335 (inactive)

## CCN(CC)CCc1nc(-c2ccccc2)no1
[13]
  fluorescence slope change: 14.4% (inactive)

## CC1CCc2c(N3CCC(O)CC3)c(F)cc3c(=O)c(C(=O)O)cn1c23 (centres undefined)
[1]
  z-score: 1.2 (inactive)

## O=c1cc[nH]c(=O)[nH]1
[2]; at 0.5 µM
  inhibition: -40% (inactive)
[2]; [14]
  inhibition: -59%
[2]; [15]
  inhibition: -48%
[2]; [16]
  inhibition: -36.2%
[3]; at 0.5 µM
  inhibition: -92.2% (inactive)
[3]; [17]
  inhibition: -94.9%
[3]; [18]
  inhibition: -107%
[4]; at 0.5 µM
  inhibition: -17.8% (inactive)
[4]; [19]
  inhibition: -14.7%
[4]; [20]
  inhibition: -22.4%
[5]; at 0.5 µM
  inhibition: -18% (inactive)
[5]; [21]
  inhibition: -36%
[5]; [22]
  inhibition: -27.8%
[6]; at 0.5 µM
  inhibition: -17.4% (inactive)
[6]; [15]
  inhibition: -11.9%
[6]; [16]
  inhibition: -19.1%
[7]; [23]
  inhibition: -12.9%
[7]; at 0.5 µM
  inhibition: -25% (inactive)
[7]; [24]
  inhibition: -6.49%
[8]
  inhibition: -8.86% (inactive)
[8]; [25]
  inhibition: 4.39%
[8]; [26]
  inhibition: -31.7%
[9]; at 0.5 µM
  inhibition: -12.8% (inactive)
[9]; [27]
  inhibition: -14.2%
[9]; cisplatin combination, at 5 µM
  inhibition: -53.2%
[9]; [28]
  inhibition: -11.4%
[9]; single agent, at 5 µM
  inhibition: -17.3%
[10]; at 0.5 µM
  inhibition: -17.6% (inactive)
[10]; cisplatin combo, at 5 µM
  inhibition: -19.1%
[10]; [29]
  inhibition: -3.59%
[10]; [15]
  inhibition: -29.1%
[10]; single agent, at 5 µM
  inhibition: -18.8%
[11]; at 0.5 µM
  inhibition: -72% (inactive)
[11]; [30]
  inhibition: -50.2%
[11]; [31]
  inhibition: -82.8%
[11]; single agent, at 0.05 µM
  inhibition: 4.62%
[11]; single agent, at 5 µM
  inhibition: -35%

## CC1CC(OC(=O)c2ccccc2O)CC(C)(C)C1 (centres undefined)
[12]
  luciferase signal: 140 AU (inactive)

## CN(C(=O)CN(CCO)CC(=O)N(C)C(C)(C)Cc1ccccc1)C(C)(C)Cc1ccccc1
[12]
  luciferase signal: 32 AU (inactive)

## O=C(CCCN1CCC(O)(c2ccc(Br)cc2)CC1)c1ccc(F)cc1
[12]
  luciferase signal: 52 AU (inactive)

## O=C(Nc1ccccc1)OCC(CN1CCCCC1)OC(=O)Nc1ccccc1 (centres undefined)
[13]
  fluorescence slope change: 147% (active)

## O=C(N/N=C/c1ccc([N+](=O)[O-])o1)c1ccc(O)cc1
[13]
  fluorescence slope change: -24% (inactive)

## CC(C(=O)O)c1ccc2c(c1)Cc1cccnc1O2 (centres undefined)
[1]
  z-score: 0.415 (inactive)

## Cc1cccc(C)c1NC(=O)CN1CCN(CCCC(c2ccc(F)cc2)c2ccc(F)cc2)CC1
[13]
  fluorescence slope change: 64.3% (active)

## CCCCCCC[N+](CC)(CC)CCCCc1ccc(Cl)cc1
[13]
  fluorescence slope change: 178% (active)

## CC(=O)N[C@@H](CC(C)C)C(=O)O
[12]
  luciferase signal: 56 AU (inactive)

## NCCNCCNCCN
[12]
  luciferase signal: 64 AU (inactive)

## O=C(Nc1ccc(C(=O)O)c(O)c1)c1ccccc1
[12]
  luciferase signal: 48 AU (inactive)
